# PubChem BioAssay AID950 (NMMLSC, 2007)
# Out of some 190,000 compounds screened, about 120 (0.063%) were called active. This excerpt belongs to a sample that is enriched for actives. Values without a mark were called inactive. Rule as the data show it: active = inhibition above about 40%; inconclusive = no clear call, values can overlap the other calls; inactive = below that.
# Target: Apoptosis regulator Bcl-2 (Homo sapiens) (UniProt P10415)
# Test: inhibitors of Bim-Bcl-2 binding, primary screen, biochemical, multiplexed, human Bcl-2 family (AID 950);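 also: 0% = no compound wells with probe peptide and 100% = reference peptide inhibitor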
# Details: Bead-based flow cytometry, Bim peptide-Bcl-2 binding; at 10 µM; active compounds read high
# Chain of Apoptosis regulator Bcl-2 (Homo sapiens) (P10415 whole entry, looked up): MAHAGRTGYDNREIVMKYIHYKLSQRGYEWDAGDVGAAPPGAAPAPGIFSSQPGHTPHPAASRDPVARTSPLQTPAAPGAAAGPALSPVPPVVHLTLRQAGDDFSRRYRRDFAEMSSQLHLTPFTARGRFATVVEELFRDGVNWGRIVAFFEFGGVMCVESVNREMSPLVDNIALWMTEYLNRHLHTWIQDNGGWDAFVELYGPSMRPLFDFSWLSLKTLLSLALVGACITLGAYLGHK
row,SMILES,inhibition
1,O=C(NCc1ccccc1)C1=C[C@@H](C2CCCCC2)C[C@@H](OCc2ccc(CO)cc2)O1,-1%
2,CC1(C)CC(=O)C(C2c3ccccc3S(=O)(=O)c3ccccc32)C(=O)C1,0%
3,Cc1cc(C)cc(N(CC(=O)NCCSCc2ccco2)S(C)(=O)=O)c1,-7%
4,N#CCC(=O)N/N=C/c1ccc(SCC(=O)Nc2ccccc2)o1,-1%
5,CCOC(=O)CCNC(=O)N1CCCC(C(=O)c2ccccc2SC)C1 (stereo not drawn),2%
6,CCN(CC(=O)NCc1cccs1)C(=O)c1ccccc1F,1%
7,CCN(CC)CCOC(=O)c1ccc(NC(=O)CNC(=O)c2ccccc2)cc1,-4%
8,CSc1ccc(/C=N/NC(=O)c2cccc(Cl)c2)cc1,-7%
9,Cn1cc(Cl)c(C(=O)NNC(=S)Nc2cccc(Cl)c2)n1,0%
10,Cc1cc(NC(=O)CSCc2ccccc2C)no1,-1%
11,CCc1nnc(NC(=O)CSc2nnnn2-c2cccc(C(C)=O)c2)s1,-2%
12,c1ccc(Cc2cc[n+](Cc3ccccc3)cc2)cc1,0%
13,CCOC(=O)c1sc(NC(=O)CSc2nc(O)c(Cc3ccccc3)c(=O)[nH]2)nc1C,0%
14,S=C(NCc1ccco1)Nc1ccc2c(c1)OCCO2,-1%
15,COc1ccc(-c2csc(NC(=O)c3ccc(N4C(=O)CCC4=O)cc3)n2)cc1OC,-4%
16,CCCn1c(C)cc(/C=C(\C#N)C(=O)OCC(=O)Nc2cc(OC)c(OC)c(OC)c2)c1C,-6%
17,COc1ccc(CN2CN(C3CCCC3)CSC2=S)cc1,-4%
18,CCC(=O)Nc1ccc(C(=O)N2CCN(C(=O)c3ccco3)CC2)cc1,3%
19,CC(C)(CNC(=O)c1ccc(Cl)c(S(=O)(=O)N2CCc3ccccc3C2)c1)N1CCOCC1,0%
20,O=C(Cc1ccc([N+](=O)[O-])cc1)N/N=C/c1ccco1,-4%
21,CC1COc2ccccc2N1S(=O)(=O)c1ccccc1 (stereo not drawn),-1%
22,Cc1ccc(/C=N/NC(=O)CNC(=O)COc2ccccc2)o1,-10%
23,COc1ccc(NC(=S)NCc2cccs2)c(OC)c1,-4%
24,CCOC(=O)CNC(=O)/C=C/c1c(Cl)cccc1Cl,4%

row,SMILES,inhibition
1,O=C(CN1CCN(c2ccc(O)cc2)CC1)Nc1cc(S(=O)(=O)N2CCOCC2)ccc1Cl,0%
2,COC(=O)c1cc(C)sc1NC(=O)CC1Nc2ccccc2NC1=O (stereo not drawn),0%
3,C/C(CC(=O)Nc1ccc(C)cc1C)=N\NC(=O)C(C)C,0%
4,COc1cc([N+](=O)[O-])ccc1NC(=S)N1CCN(c2ccccn2)CC1,0%
5,O=C(CC(=O)N/N=C\c1cccc(Cl)c1Cl)NCc1ccccc1,-2%
6,Oc1ccc(/C=N/N(Cc2ccccc2)c2ccccc2)cc1,-9%
7,O=C(NNS(=O)(=O)c1ccc(F)cc1)c1cnccn1,0%
8,CC(=O)Nc1ccc(OC(=O)COc2ccc(Br)cc2)cc1,0%
9,C=C1C2C[C@H](O)C(C)(C)[C@@]2(O)[C@H](O)C[C@]23C[C@@](C)(O)[C@H](CC[C@H]12)[C@H]3O (stereo partly drawn),0%
10,CCOC(=O)N1CCN(Cc2nc(Cc3cccc(C(F)(F)F)c3)no2)CC1,-6%
11,COc1ccc(N2CCN(C(=S)Nc3ccc(S(N)(=O)=O)cc3)CC2)cc1,-3%
12,O=C1CCCC2=C1C(c1cccs1)CC(=O)N2c1ccc(F)cc1 (stereo not drawn),4%
13,CCC(=O)Nc1ccc(Nc2nc(Cl)nc(Nc3ccc(NC(=O)CC)cc3)n2)cc1,0%
14,CCN(CC)CCCNC(=O)Cn1cnc2sc(C)c(S(=O)(=O)N3CCN(c4ncccn4)CC3)c2c1=O,-3%
15,COC(=O)Cc1ccc(OCC(=O)Nc2ccc(OC(F)(F)F)cc2)cc1,-5%
16,O=C(CC1CCCCC1)NCc1ccco1,-4%
17,Cc1cccc(NC(=S)NCc2ccc3[nH]c4c(c3c2)CCCC4)c1,2%
18,CC(C)CNC(=S)NC(=O)c1ccc(Cl)cc1,0%
19,O=C(O)CS/C(=C\c1ccc(F)cc1)c1nc2ccccc2s1,7%
20,COc1cccc(CNC(=O)CCC2CCCN(C(=O)c3cc(C)[nH]n3)C2)c1 (stereo not drawn),-4%
21,CCO[C@@H]1OC(C(=O)NCc2nc3ccccc3[nH]2)=C[C@H](C2CCCCC2)[C@H]1CCCO,-2%
22,COc1ccc2cc(-c3[nH]ncc3CNCCn3nc(C)cc3C)ccc2c1,-2%
23,Cc1cccc(-n2c(SCC(N)=O)nc3c(c2=O)C2(CCCCC2)Cc2ccccc2-3)c1,1%
24,Cc1cccc(/C(N)=N/OC(=O)c2ccccc2Cl)c1,-7%
